{"source": "PubChem BioAssay AID1376", "about": "(SRMLSC, 2008)", "note": "Screen size: about 220,000 compounds; about 530 (0.24%) were called active. Many of the other results were omitted from the sample, so actives are more common in it than they were. Results with a measured potency or affinity are listed apart. A number with no mark means an inactive call. Cut-off read from the data, not from the text of the source: active = inhibition above about 13%; inconclusive = no clear call, values can overlap the other calls; inactive = below that.", "data": [{"biological_target": "Bifunctional protein GlmU (Mycobacterium tuberculosis (strain ATCC 25618 / H37Rv)) (UniProt P9WMN3)", "sequence (P9WMN3 whole entry, looked up)": "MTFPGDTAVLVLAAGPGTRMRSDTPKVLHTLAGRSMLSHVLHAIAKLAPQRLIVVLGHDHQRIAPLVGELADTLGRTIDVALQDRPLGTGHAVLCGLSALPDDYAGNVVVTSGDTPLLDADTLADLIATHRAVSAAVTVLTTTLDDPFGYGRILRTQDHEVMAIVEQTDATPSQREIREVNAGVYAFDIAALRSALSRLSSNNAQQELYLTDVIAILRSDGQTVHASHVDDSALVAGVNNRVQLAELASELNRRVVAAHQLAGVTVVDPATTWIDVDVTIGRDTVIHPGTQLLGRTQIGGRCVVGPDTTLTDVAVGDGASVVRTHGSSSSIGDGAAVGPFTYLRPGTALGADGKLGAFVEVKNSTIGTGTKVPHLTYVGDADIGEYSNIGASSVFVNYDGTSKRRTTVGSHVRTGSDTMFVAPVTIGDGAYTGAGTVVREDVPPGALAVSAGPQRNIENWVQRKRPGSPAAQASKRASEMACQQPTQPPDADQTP", "assay": "inhibition of mycobacterial GlmU enzyme – biochemical, glucosamine-1-phosphate acetyltransferase (AID 1376);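 note: 0% = complete reaction with vehicle and 100% = reaction without substrate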", "conditions": "M. tuberculosis GlmU acetyltransferase enzyme assay; active compounds read high;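 tested at 30 µM in the primary screen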", "values": [{"molecule": "CN(C)c1ccc(/C=C2/C(=O)NC(=O)N(Cc3ccco3)C2=O)cc1", "inhibition": "-4.04%"}, {"molecule": "Oc1ccc(N=Nc2c(O)ccc3ccccc23)cc1", "inhibition": "0.98%"}, {"molecule": "O=C1CCN(Cc2ccccc2)S(=O)(=O)c2ccccc21", "inhibition": "1.98%"}, {"molecule": "CC(C)(C)S(=O)(=O)c1ccsc1C(=O)O", "inhibition": "0.11%"}, {"molecule": "O=C(NCCO)c1ccc2nc(-c3ccco3)c(-c3ccco3)nc2c1", "inhibition": "5.04%"}, {"molecule": "O=c1/c(=C\\c2cccn2-c2ccccc2)sc2nc3ccccc3n12", "inhibition": "-1.22%"}, {"molecule": "CC(C)(C)C1CCC(=NNC(=O)c2cc3c(s2)CCCC3)CC1", "note": "(stereo unspecified)", "inhibition": "-4.64%"}, {"molecule": "Cc1ccc(NC(=O)CN2C(=O)S/C(=C/c3ccc(-c4cccc(C(=O)O)c4)o3)C2=O)cc1", "inhibition": "13.1% (active)"}, {"molecule": "CC1CCN(CCc2nc3cc(NC(=O)Nc4ccccc4)ccc3n2C)CC1", "inhibition": "-2.61%"}, {"molecule": "COC(=O)CCN(C(=O)c1ccc([N+](=O)[O-])cc1)c1ccccn1", "inhibition": "13.6% (active)"}, {"molecule": "O=C(O)C1CCCCC1C(=O)Nc1ccccc1F", "note": "(stereo unspecified)", "inhibition": "13.6% (active)"}, {"molecule": "CCC1(C)Cc2c(C#N)c(N)n(-c3ccccc3)c(=O)c2CO1", "note": "(stereo unspecified)", "inhibition": "13.3% (active)"}, {"molecule": "O=C(O)C1Nc2c(C(=O)N3CCOCC3)cccc2C2C=CCC12", "note": "(stereo unspecified)", "inhibition": "1.95%"}, {"molecule": "COc1ccc(C(=O)NC(=S)NC(C)(C)C)cc1Br", "inhibition": "-2.26%"}, {"molecule": "Cc1ccc2c(c1)sc1nc(=O)n(-c3ccccc3)c(=O)n12", "inhibition": "4.71%"}, {"molecule": "CCC(C)NS(=O)(=O)c1ccc(S(=O)(=O)N(CCc2ccc(OC)c(OC)c2)Cc2cccs2)cc1", "note": "(stereo unspecified)", "inhibition": "-1.89%"}, {"molecule": "CN(C)/C=C(\\C#N)C(=O)Nc1ccc(O)cc1F", "inhibition": "-2.68%"}, {"molecule": "CCN(CC)C(=O)CSc1nc2ccccc2c(=O)n1CC", "inhibition": "-0.44%"}, {"molecule": "COc1ccc(C(=O)OCC(=O)Nc2cc(S(=O)(=O)N3CCOCC3)ccc2N2CCCC2)cc1", "inhibition": "0.15%"}, {"molecule": "CCOc1ccc(NC(=O)C2=C(C)C(=O)OC23CCC(C)CC3)cc1", "note": "(stereo unspecified)", "inhibition": "3.82%"}, {"molecule": "N#Cc1ccccc1CN1C(=O)S/C(=C/c2cccn2-c2cccc(C(=O)O)c2)C1=O", "inhibition": "2.69%"}, {"molecule": "CC1CCc2c(sc3ncnc(NS(=O)(=O)c4cccs4)c23)C1", "note": "(stereo unspecified)", "inhibition": "0.41%"}, {"molecule": "CCOc1ccc(N2C(=O)CS/C2=C(\\C(Cl)=C(Cl)Cl)[N+](=O)[O-])cc1", "inhibition": "7.22%"}, {"molecule": "COc1ccc(NC(=O)C2=C(C)Nc3nc(CCCO)nn3C2c2ccc(OC)c(OC)c2)cc1", "note": "(stereo unspecified)", "inhibition": "6.23%"}, {"molecule": "Cc1cc(/C=C2\\SC(=S)NC2=O)c(C)[nH]1", "inhibition": "13.5% (active)"}, {"molecule": "CCOC(=O)C1CCN(c2nc(N)c3c(N)nc(SCC(=O)O)cc3c2C#N)CC1", "inhibition": "14.2% (active)"}, {"molecule": "CCN1CCN(CCC2Oc3cc([N+](=O)[O-])ccc3NC2=O)CC1", "note": "(stereo unspecified)", "inhibition": "-2.08%"}, {"molecule": "O=C(Nc1ccccc1)c1ccc2nc(-c3ccco3)c(-c3ccco3)nc2c1", "inhibition": "2.41%"}, {"molecule": "NC(=O)c1ccc(-n2nnnc2Oc2ccc(Br)cc2)cc1", "inhibition": "-0.77%"}, {"molecule": "COc1ccc(-c2ccc(OC)cc2C(=O)O)cc1", "inhibition": "14.9% (active)"}, {"molecule": "Cc1nc(NC(=O)C2CC2)sc1C", "inhibition": "-0.38%"}, {"molecule": "Cc1ccccc1CN1[C@@H](Cc2ccccc2)COCCS1(=O)=O", "inhibition": "-3.47%"}, {"molecule": "Cc1cc(C(=O)CS(=O)(=O)c2ccccc2)cc(C)c1OC(=O)N(C)C", "inhibition": "0.59%"}, {"molecule": "COc1ccc(NC(=O)CCS(=O)(=O)c2ccc3c(c2)CCCN3C(C)=O)cc1Cl", "inhibition": "-0.45%"}, {"molecule": "O=C(NCCc1c[nH]c2ccccc12)C(F)(F)F", "inhibition": "-4.42%"}, {"molecule": "COC(=O)c1ccc(NC(=O)CCS(=O)(=O)c2ccc(Br)cc2)cc1", "inhibition": "3.55%"}, {"molecule": "COc1nccnc1NS(=O)(=O)c1ccc(NC(=S)NC(=O)/C=C/c2ccc(F)cc2)cc1", "inhibition": "10.5%"}, {"molecule": "CC1(C)CC(=O)C=C(NNC(=O)c2cccnc2)C1", "inhibition": "-2.32%"}, {"molecule": "Cn1c(SCc2ccccc2)nnc1-c1cnccn1", "inhibition": "-1.68%"}, {"molecule": "CC(CCc1ccccc1)NC(=O)c1ccccc1", "note": "(stereo unspecified)", "inhibition": "-2.82%"}, {"molecule": "COC(=O)CN(c1nc(C)c(Cl)c(OC)n1)S(=O)(=O)c1ccc(C)cc1", "inhibition": "25.4% (active)"}, {"molecule": "COc1cc(/C=C2\\SC(=Nc3ccc(O)cc3)NC2=O)cc(OC)c1O", "inhibition": "69.2% (active)"}, {"molecule": "O=C(COc1cccnc1[N+](=O)[O-])Nc1ccc2c(c1)OC(F)(F)O2", "inhibition": "3.24%"}, {"molecule": "O=c1ccnc2n1COCS2", "inhibition": "-2.85%"}, {"molecule": "Cc1ccc(-n2nc3c(c2NC(=O)CCC2CCCCC2)CS(=O)C3)cc1", "note": "(stereo unspecified)", "inhibition": "4.09%"}, {"molecule": "CCc1nnc2n1N=C(c1ccc([N+](=O)[O-])cc1)CS2", "inhibition": "-0.05%"}, {"molecule": "Cc1ccc(-n2c(-c3ccccc3)cc(/C=N/NC(=O)CC#N)c2-c2ccccc2)cc1", "inhibition": "-1.01%"}, {"molecule": "O=C(NCc1cccc(Cl)c1)c1ccc(S(=O)(=O)Nc2cccc(C(F)(F)F)c2)cc1", "inhibition": "6.21%"}, {"molecule": "COc1cccc(CN2CCN(S(=O)(=O)c3ccc(Br)cc3)CC2)c1", "inhibition": "-0.5%"}, {"molecule": "CCOC(=O)C1Nc2ccc(OC(F)(F)F)cc2C2C=CCC12", "note": "(stereo unspecified)", "inhibition": "1.1%"}, {"molecule": "O=C(O)c1ccc2c3c(cccc13)C(=O)N(c1ccccc1)C2=O", "inhibition": "5.53%"}, {"molecule": "CCOC(=O)c1ccc(NC(=S)N2CCC(C(N)=O)CC2)cc1", "inhibition": "6.36%"}, {"molecule": "CCN(CC)S(=O)(=O)c1ccc2nc(CCl)[nH]c2c1", "inhibition": "-0.14%"}, {"molecule": "O=c1c(C(c2c(O)nc3n(c2=O)CCS3)c2cccc3ccccc23)c(O)nc2n1CCS2", "inhibition": "15.3% (active)"}, {"molecule": "CC1(C(=O)OCC(=O)Nc2ccc(C(N)=O)cc2)CC1(Cl)Cl", "note": "(stereo unspecified)", "inhibition": "-0.58%"}, {"molecule": "CCOc1ccc(NC(=S)N2CCc3cc(OC)c(OC)cc3C2COc2ccc3c(C)cc(=O)oc3c2)cc1", "note": "(stereo unspecified)", "inhibition": "1.27%"}, {"molecule": "Cc1ccc(C2C3=C(Nc4[nH]n(-c5ccccc5)c(=O)c42)c2ccccc2C3=O)cc1", "note": "(stereo unspecified)", "inhibition": "8.68%"}, {"molecule": "COc1ccc(OC)c(NC(=O)NC2(C(F)(F)F)Oc3ccccc3O2)c1", "inhibition": "-3.98%"}, {"molecule": "N#Cc1c(N2CCCCC2)nc(N)c2c(N)nc(SCC(=O)O)cc12", "inhibition": "13.1% (active)"}, {"molecule": "CN(C)S(=O)(=O)c1cccc(NC(=O)/C=C/c2ccccc2[N+](=O)[O-])c1", "inhibition": "6.53%"}, {"molecule": "O=[N+]([O-])c1cc(Cl)cc(/C=N/Nc2nc3ccccc3s2)c1O", "inhibition": "0.98%"}]}]}
